# Experimental data published in ChEMBL document CHEMBL3988442, “University of Dundee, Small-Polar-MMV Screening Library” (2021).
# For some assays here: Potency and affinity values are given separately.
# Assays:
# Design in all cases: scale not given: direction of the effect not stated beside the values
# [1] = target: Protein translocase subunit SecA (Escherichia coli (strain K12)) (UniProt P10408); experiment: Assay to Identify E. coli SecA ATPase Inhibitors; assay type: functional; conditions: 30 µM
# [2] = target: T1, Ubiquitin-activating enzyme e1, putative (Leishmania donovani (strain BPK282A1)) (UniProt E9BSI1); experiment: Leishmania donovani Ubiquitin Activating Enzyme (LdE1); assay type: functional; conditions: 30 µM
# T1 sequence (whole entry): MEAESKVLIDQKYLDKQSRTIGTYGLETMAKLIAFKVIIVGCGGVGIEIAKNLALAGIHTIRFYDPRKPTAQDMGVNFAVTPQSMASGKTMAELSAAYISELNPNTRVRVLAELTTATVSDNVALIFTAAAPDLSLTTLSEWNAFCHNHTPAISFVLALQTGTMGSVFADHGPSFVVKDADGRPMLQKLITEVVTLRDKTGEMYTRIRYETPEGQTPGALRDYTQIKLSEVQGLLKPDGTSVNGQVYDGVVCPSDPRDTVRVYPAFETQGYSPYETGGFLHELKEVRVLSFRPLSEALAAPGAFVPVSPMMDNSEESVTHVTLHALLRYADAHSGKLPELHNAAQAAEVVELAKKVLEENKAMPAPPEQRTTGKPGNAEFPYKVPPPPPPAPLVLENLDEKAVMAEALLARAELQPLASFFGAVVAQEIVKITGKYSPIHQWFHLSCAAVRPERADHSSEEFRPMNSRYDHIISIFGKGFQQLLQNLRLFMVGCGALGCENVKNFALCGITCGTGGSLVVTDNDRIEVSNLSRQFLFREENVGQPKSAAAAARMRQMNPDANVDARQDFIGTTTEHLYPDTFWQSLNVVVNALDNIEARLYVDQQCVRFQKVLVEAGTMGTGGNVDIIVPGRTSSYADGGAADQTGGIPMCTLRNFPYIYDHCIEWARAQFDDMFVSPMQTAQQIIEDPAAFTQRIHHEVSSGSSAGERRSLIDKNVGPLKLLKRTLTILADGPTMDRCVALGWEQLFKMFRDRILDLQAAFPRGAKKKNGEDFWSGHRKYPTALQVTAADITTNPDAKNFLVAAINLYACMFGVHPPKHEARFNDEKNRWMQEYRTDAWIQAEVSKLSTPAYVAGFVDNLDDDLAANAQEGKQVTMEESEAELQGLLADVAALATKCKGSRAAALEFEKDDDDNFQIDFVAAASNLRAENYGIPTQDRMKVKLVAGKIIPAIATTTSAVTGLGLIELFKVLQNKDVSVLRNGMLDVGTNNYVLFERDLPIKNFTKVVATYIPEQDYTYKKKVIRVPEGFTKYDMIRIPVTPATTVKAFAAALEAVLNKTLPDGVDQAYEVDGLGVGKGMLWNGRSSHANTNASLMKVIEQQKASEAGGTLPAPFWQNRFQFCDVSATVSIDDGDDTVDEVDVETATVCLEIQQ
# [3] = target: AMP-activated protein kinase, AMPK (Homo sapiens) (UniProt P54646+O43741+P54619+Q9UGJ0+Q9Y478+Q13131+Q9UGI9); experiment: AMP-dependent Kinase enzyme assay. An in vitro enzyme assay that detects ADP turnover that is directly proportional to AMPK activity. This uses naive AMPK that is activated during the assay with MK-8722; assay type: functional; conditions: 30 µM
# [4] = target: Sialic acid-binding Ig-like lectin 9 (Homo sapiens) (UniProt Q9Y336); experiment: Hs-Siglec9 ALPHAscreen SOP 20170721; conditions: 10 µM
# Trypanosoma cruzi = experiment: Trypanosoma cruzi phosphomannomutase and mannose-1-phosphate guanylyltransferase assay; assay type: functional; conditions: 10 µM
# [5] = target: T2, Arginase-2, mitochondrial (Homo sapiens) (UniProt P78540); experiment: in vitro enzyme assay to detect the production of urea directly proportional to the activity of Arginase II; assay type: functional; conditions: 33.3 µM; note: in the data most compounds retested in dose-response had high values
# T2 sequence (whole entry): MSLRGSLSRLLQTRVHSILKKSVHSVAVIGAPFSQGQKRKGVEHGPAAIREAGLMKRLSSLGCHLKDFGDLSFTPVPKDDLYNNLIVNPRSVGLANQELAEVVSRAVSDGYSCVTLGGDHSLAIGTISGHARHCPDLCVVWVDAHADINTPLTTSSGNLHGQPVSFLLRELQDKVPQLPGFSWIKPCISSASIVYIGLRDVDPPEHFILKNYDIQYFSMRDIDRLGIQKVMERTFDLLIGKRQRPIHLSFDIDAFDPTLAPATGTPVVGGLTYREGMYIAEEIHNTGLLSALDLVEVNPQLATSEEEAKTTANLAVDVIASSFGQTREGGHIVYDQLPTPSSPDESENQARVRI
# [6] = target: T3, Proteasome subunit beta (Trypanosoma cruzi) (UniProt O96673); experiment: Trypanosoma cruzi proteasome chymotrypsin-like activity (TcProtChymo) assay.; note: in the data most compounds retested in dose-response had high values; assay type: functional; conditions: 9.37 µM
# T3 sequence (whole entry): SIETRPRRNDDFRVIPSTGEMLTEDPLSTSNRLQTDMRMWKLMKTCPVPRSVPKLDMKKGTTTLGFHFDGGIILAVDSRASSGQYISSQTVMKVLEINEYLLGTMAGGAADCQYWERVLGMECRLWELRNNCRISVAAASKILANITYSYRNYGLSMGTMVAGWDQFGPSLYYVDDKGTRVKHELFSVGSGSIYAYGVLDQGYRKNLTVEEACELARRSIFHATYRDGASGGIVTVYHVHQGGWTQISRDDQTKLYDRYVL
# Homo sapiens = organism: Homo sapiens; experiment: To identify inhibition of the IFN signalling (Jak-Stat) pathway via expression of an eGFP reporter gene under the control of an IFN-stimulated response element (ISRE) containing MxA promoter.; assay type: functional; conditions: 30 µM
# [7] = target: T4, Tyrosyl-tRNA synthetase, putative (Trypanosoma cruzi (strain CL Brener)) (UniProt Q4DSP6); experiment: Trypanosoma cruzi tyrosyl tRNA synthetase (TcYRS) _High Tyrosine SOP; assay type: functional; conditions: 30 µM; note: in the data most compounds retested in dose-response had high values
# T4 sequence (whole entry): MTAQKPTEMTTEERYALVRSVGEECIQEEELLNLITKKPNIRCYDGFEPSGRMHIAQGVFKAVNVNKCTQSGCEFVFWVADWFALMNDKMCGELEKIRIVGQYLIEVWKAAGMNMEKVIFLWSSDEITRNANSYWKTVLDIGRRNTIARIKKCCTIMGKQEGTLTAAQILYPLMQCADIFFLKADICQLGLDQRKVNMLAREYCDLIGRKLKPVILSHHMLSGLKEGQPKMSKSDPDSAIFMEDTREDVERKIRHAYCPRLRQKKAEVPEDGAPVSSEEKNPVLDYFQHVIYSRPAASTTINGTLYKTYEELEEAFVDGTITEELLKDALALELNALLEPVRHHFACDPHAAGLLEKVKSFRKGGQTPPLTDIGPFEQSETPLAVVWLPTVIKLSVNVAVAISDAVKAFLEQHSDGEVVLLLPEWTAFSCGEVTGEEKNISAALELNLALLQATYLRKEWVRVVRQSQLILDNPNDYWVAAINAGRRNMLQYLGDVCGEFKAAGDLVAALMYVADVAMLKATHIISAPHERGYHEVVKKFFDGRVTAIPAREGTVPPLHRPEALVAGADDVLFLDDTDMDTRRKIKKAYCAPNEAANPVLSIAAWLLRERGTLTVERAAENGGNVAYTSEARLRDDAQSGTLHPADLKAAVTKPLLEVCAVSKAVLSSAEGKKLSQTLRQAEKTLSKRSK
# [8] = target: T4, Tyrosyl-tRNA synthetase, putative (Trypanosoma cruzi (strain CL Brener)); experiment: Trypanosoma cruzi tyrosyl tRNA synthetase (TcYRS) SOP; assay type: functional; conditions: 30 µM
# [9] = target: Chromo domain-containing protein 1 (Saccharomyces cerevisiae (strain ATCC 204508 / S288c) (Baker's yeast)) (UniProt P32657); experiment: ScCHD-1 Enzyme Inhibition Assay; assay type: functional; conditions: 30 µM; note: in the data most compounds retested in dose-response had high values
# Chain of Chromo domain-containing protein 1 (Saccharomyces cerevisiae (strain ATCC 204508 / S288c) (Baker's yeast)) (P32657 whole entry, the tested form may be a part): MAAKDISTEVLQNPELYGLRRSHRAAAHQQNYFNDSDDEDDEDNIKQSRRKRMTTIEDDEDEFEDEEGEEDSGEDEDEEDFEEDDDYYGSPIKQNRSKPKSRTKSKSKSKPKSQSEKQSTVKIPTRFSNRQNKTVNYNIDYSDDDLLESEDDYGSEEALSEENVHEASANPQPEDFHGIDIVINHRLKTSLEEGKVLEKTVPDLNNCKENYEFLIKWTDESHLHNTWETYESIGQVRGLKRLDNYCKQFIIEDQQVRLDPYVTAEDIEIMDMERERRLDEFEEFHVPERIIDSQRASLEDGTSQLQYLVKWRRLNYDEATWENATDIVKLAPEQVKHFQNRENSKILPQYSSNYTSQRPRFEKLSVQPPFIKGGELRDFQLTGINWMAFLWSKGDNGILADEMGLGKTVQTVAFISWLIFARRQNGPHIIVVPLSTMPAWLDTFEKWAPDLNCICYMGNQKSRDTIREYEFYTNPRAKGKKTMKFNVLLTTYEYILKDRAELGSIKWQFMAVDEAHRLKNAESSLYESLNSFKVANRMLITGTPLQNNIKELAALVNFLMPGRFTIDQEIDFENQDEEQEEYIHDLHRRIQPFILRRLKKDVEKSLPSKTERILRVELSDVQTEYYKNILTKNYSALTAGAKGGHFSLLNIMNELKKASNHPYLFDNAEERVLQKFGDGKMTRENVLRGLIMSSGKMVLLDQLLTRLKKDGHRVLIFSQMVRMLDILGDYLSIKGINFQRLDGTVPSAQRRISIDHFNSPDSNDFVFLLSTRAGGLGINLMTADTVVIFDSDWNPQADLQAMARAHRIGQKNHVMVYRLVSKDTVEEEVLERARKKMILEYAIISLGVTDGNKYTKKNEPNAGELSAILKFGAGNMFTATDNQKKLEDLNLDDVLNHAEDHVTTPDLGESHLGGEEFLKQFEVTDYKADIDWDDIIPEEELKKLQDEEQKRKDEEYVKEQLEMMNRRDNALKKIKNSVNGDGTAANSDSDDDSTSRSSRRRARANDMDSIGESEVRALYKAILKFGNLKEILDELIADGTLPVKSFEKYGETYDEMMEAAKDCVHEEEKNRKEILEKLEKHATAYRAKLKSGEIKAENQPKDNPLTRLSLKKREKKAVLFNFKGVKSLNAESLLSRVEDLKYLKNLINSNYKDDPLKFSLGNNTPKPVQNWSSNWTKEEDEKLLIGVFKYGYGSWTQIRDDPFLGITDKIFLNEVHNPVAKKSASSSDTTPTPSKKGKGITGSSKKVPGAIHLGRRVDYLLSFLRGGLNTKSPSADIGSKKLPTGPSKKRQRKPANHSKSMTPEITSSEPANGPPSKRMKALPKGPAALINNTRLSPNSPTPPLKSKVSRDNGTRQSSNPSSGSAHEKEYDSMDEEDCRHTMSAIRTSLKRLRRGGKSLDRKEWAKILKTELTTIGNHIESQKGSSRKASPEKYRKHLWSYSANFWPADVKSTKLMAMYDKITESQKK
# Chain of Sialic acid-binding Ig-like lectin 9 (Homo sapiens) (Q9Y336 whole entry): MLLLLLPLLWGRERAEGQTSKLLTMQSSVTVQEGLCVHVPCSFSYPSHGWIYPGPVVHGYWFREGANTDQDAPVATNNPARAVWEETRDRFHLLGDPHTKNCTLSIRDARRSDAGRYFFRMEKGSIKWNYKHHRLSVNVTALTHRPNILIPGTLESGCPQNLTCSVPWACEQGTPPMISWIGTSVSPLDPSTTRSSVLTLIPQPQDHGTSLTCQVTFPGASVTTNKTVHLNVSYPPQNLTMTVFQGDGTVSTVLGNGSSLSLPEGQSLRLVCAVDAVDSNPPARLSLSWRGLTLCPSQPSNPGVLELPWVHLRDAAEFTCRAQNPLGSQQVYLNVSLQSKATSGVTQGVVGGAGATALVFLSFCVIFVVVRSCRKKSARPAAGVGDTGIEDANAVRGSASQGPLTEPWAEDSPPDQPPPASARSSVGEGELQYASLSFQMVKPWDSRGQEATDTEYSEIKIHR
# Chain of Protein translocase subunit SecA (Escherichia coli (strain K12)) (P10408 whole entry): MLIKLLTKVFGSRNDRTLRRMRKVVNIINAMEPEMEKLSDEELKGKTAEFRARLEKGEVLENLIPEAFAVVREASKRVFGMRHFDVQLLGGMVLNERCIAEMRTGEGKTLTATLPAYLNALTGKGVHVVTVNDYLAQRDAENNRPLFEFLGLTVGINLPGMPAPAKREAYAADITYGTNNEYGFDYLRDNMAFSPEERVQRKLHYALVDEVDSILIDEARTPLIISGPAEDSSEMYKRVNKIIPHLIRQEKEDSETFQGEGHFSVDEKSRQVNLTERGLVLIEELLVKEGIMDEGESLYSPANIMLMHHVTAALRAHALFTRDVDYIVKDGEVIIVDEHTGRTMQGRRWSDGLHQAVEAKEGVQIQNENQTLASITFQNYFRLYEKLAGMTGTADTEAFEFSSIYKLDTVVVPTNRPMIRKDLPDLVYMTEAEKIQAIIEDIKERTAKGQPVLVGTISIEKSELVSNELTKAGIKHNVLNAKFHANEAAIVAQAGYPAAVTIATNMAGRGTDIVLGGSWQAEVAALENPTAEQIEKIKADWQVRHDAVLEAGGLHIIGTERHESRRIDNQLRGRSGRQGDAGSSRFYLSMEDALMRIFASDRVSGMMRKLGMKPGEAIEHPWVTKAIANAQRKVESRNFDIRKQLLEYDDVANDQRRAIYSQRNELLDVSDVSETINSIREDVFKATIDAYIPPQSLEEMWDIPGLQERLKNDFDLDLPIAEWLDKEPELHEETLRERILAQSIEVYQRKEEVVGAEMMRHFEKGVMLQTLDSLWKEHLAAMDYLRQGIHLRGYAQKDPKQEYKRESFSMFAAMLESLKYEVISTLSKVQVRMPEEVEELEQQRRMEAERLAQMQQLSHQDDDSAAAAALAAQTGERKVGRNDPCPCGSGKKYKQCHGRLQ
SMILES,Percent Effect [1],Percent Effect [2],Percent Effect [3],Percent Effect [4],Percent Effect (Trypanosoma cruzi),Percent Effect [5],Percent Effect [6],Percent Effect (Homo sapiens),Percent Effect [7],Percent Effect [8],Percent Effect [9]
CCc1ccc(CN2C[C@@H]3OCCN(c4ccnc(N(C)C)n4)[C@@H]3C2)o1,-1.43%,5.48%,-0.72%,13.7%,1.98%,-13.6%,7.28%,82.1%,5.21%,-3.7%,-4.54%
Cc1nc(C)n(CC2CCCN(c3ncnc4ccsc34)C2)n1 (stereo not given),-0.224%,10.8%,4.37%,-5.33%,-7.08%,1.2%,14.2%,73.4%,6.4%,16.1%,-6.75%
Cc1cc(C[S+]([O-])CC(=O)NCc2cccs2)no1 (stereo not given),-6.18%,10.4%,3.08%,10.1%,1.87%,-6.05%,1.01%,5.94%,8.74%,19.5%,-5.87%
Clc1ccc(CN2CCCC(Cn3cncn3)C2)c2ncccc12 (stereo not given),-5.66%,-7.79%,-0.804%,1.38%,0.688%,-1.38%,12%,-2.35%,4.3%,3.7%,3.92%
CC(=O)N1CCCN(C(=O)c2cnc3n[nH]c(C)c3c2)CC1,-1.9%,15.8%,-3.49%,5.52%,3.08%,3.96%,2.45%,-3.15%,9.36%,23.5%,-9.47%
CC(C)c1nn(C)c(N(C)C)c1CNCc1ccc2c(c1)OCO2,-3%,7.89%,-15.5%,1.82%,-7%,2.16%,-2.45%,-9%,-0.493%,11.1%,0.321%
N#Cc1cccc(S(=O)(=O)NC(=O)COC2CCCC2)c1,-0.529%,26%,-4.75%,-1.76%,1.31%,1.07%,11.3%,0.622%,7.77%,21.9%,-7.26%
CC(=O)N(Cc1ncc(C(C)C)o1)C1CCN(CCn2cccn2)C1 (stereo not given),0.67%,10.8%,-13.2%,0.985%,2.69%,0.924%,18.9%,-1.48%,14.8%,1.22%,-4.25%
CCn1nccc1CNC(=O)C1CC1,-5.07%,10.4%,-0.00833%,7.25%,5.61%,-4.14%,10.7%,-23.9%,8.6%,18.5%,132%
CCCn1ncc(CN2C[C@@H]3CCCN3C[C@@H]2CCSC)c1C,0.712%,9.46%,3.26%,-4.09%,-5.93%,-3.02%,19.5%,8.73%,3.23%,6.49%,-15%
